40 compounds from PubChem BioAssay AID602364 (National Center for Advancing Translational Sciences (NCATS), 2012) can be followed below.

SMILES strings stand for the structures. Records with an inconclusive call do not appear. The source made the active and inactive calls. Calls come from the whole dose curve; as a rule, active = well fitted inhibition curve with a large enough effect; inconclusive = small, poorly fitted or top-dose-only effect; inactive = flat fitted curve, though single readings scatter.

Sequence of Luciferin 4-monooxygenase (Photinus pyralis) (P08659 whole entry, looked up): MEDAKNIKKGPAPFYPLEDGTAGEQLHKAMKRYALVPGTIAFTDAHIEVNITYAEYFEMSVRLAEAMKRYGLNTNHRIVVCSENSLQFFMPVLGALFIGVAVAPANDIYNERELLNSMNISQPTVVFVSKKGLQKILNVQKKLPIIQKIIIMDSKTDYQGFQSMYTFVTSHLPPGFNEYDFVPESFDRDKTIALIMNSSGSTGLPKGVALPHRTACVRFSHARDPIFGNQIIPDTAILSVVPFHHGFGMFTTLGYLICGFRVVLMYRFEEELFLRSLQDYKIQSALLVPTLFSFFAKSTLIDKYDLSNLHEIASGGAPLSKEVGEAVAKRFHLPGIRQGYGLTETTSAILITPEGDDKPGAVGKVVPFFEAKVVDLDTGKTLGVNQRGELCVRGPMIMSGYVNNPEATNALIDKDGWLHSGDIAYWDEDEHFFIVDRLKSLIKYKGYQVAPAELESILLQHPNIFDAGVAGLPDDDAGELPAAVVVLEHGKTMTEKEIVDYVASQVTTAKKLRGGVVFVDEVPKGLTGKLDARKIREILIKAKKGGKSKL

In the assay the target is Luciferin 4-monooxygenase (Photinus pyralis) (UniProt P08659). The experiment in a line: FLuc inhibitory activity for the follow-up compounds in a biochemical assay with 1mM ATP. To be noted: purified P. pyralis luciferase, luminescence; series mostly up to 57.5 µM. The source says:
NCGC Assay Overview: Firefly (Photinus pyralis) luciferase is one of the most commonly used transcriptional reporters. It is considered one of the more dynamically responsive reporters - that is, responsive to changes in reporter transcription - as it requires no post-translational modifications and is enzymatically active directly after protein synthesis (Wood, 1998). With no endogenous expression in mammalian cells and without the requirement of external excitation, it offers very little background signal, thus generally providing excellent signal to background for most assays. Previous profiling work to determine the prevalence of compounds that affect FLuc enzymatic activity (PubChem AID 411) identified that ~3% of the MLSMR library (then at ~72K) inhibited FLuc. […] Of the compounds identified in this profile that inhibited FLuc, 151 compounds were selected for further analysis, in an effort to better understand their mode of inhibiting FLuc. The assay described here was to determine the activity of the compounds in a FLuc assay that contained a KM concentration of D-luciferin and a high concentration (1mM) of ATP.
NCGC Assay Protocol Summary: Reagents: 50mM Tris acetate, pH 7.5; 10mM Mg acetate; 10uM D-luciferin (Sigma #L9504); 1mM ATP; 0.01% Tween-20; 0.05% BSA; 10nM P. pyralis luciferase (Sigma #L9506) Control compounds used were two known firefly luciferase inhibitors (3-(5-(3-chlorophenyl)-1,2,4-oxadiazol-3-yl)benzoic acid and 5-(2-fluorophenyl)-3-phenyl-1,2,4-oxadiazole), and DMSO. Three microliters containing firefly luciferase substrates in buffer (final concentrations: 50mM Tris acetate, pH 7.5, 10mM Mg acetate, 0.01% Tween-20, 0.05% BSA, 10uM D-luciferin, 1mM ATP) are dispensed into each well of a Greiner white, solid-bottom 1536-well format plate using a flying reagent dispenser (FRD). These assay plates were then treated with 23nL of compound or DMSO using a Kalypsys pin tool, which allows for delivery of a 12-point intraplate titration of each compound to the assay plate (quantitative HTS), with a final compound concentrations ranging from approximately ~60uM to 0.3nM. One microliter of firefly luciferase in […] Tris-acetate buffer was then delivered by FRD to each well for a final enzyme concentration of 10nM. Luciferase activity was then measured using a ViewLux CCD imager (PerkinElmer), with an average exposure time of 2-30 seconds (2X binning, medium/high gain).
Take `COc1ccc(C(=O)Nc2ccccc2C(=O)N/N=C/c2ccc(O)c(OC)c2)cc1`: the Potency is 0.0146 µM (active).

`CCn1c(C)nc2cc(-c3nc4n(n3)Cc3ccccc3-4)ccc21`: the Potency was 0.0326 µM (active).

Regarding `O=C(Nc1ccccc1C(=O)O)c1ccc(Cl)c(S(=O)(=O)N2CCOCC2)c1`, the Potency was 10.3 µM (active).

`Nc1cccc(-c2nc3ccc(N)cc3s2)c1`: the Potency was 0.116 µM (active).

On to `Nc1ccc(-c2nc3ccc(C(=O)O)cc3s2)cc1`, for which the Potency is 0.0651 µM (active).

Take `COc1ccc(NS(=O)(=O)c2cccc(C(=O)Nc3ccccc3C(=O)O)c2)cc1`: the Potency entry is “inactive”.

In the case of `COc1ccccc1C(=O)Nc1ccc(C(=O)Nc2ccccc2C(=O)O)cc1`, the Potency entry is “inactive”.

Take `COc1ccc2nc(NC(=O)c3ccco3)sc2c1`: the Potency was 0.183 µM (active).

Take `O=C(Nc1ccccc1C(=O)O)c1cccc(NC(=O)c2ccco2)c1`: the Potency was 18.3 µM (active).

Take `COc1ccc(C(=O)Nc2nc3ccc(OC)cc3s2)cc1`: the Potency is 5.8 µM (active).

With `CCCOc1cccc(C(=O)Nc2ccc(-c3nc4ccccc4s3)c(Cl)c2)c1`, the Potency result is “inactive”.

As for `Cc1c(NS(C)(=O)=O)cccc1-c1nc2ccccc2s1`, the Potency was 10.3 µM (active).

With `Cc1ccc(C(=O)Nc2ccccc2C(=O)O)cc1S(=O)(=O)N1CCCCCC1`, the Potency was 1.83 µM (active).

As for `O=C(Nc1ccccc1C(=O)O)c1ccc(NC(=O)C2CCCCC2)cc1`, the Potency is 32.6 µM (active).

`COc1ccc2nc(NC(=O)c3ccc([N+](=O)[O-])o3)sc2c1`: the Potency is 3.26 µM (active).

Consider `COc1ccc(Br)cc1C(=O)Nc1ccc(C(=O)O)cc1`, for which the Potency result is “inactive”.

`CCOc1ccc2nc(NC(=O)Cc3cccs3)sc2c1`: the Potency was 3.66 µM (active).

For the compound `Nc1ccc2nc(-c3ccccc3)sc2c1`, the Potency is 0.0366 µM (active).

With `Cc1ccc(C(=O)Nc2ccc(C(=O)O)cc2)cc1S(=O)(=O)NCc1ccccc1`, the Potency entry is “inactive”.

In the case of `Cc1ccc(S(=O)(=O)N2CCOCC2)cc1C(=O)Nc1ccccc1C(=O)O`, the Potency result was “inactive”.

On to `O=C(Nc1ccccc1C(=O)O)c1cccc(NC(=O)c2ccccc2Br)c1`, for which the Potency is 36.6 µM (active).

Regarding `O=C(O)c1cccc(NC(=O)c2ccc(Cl)c(S(=O)(=O)N3CCCCCC3)c2)c1`, the Potency is 0.366 µM (active).

For `CN(C)c1cccc(C(=O)Nc2ccc(-c3nc4ccccc4s3)cc2)c1`, the Potency is 0.819 µM (active).

Take `CN(C)S(=O)(=O)c1ccc(C(=O)Nc2ccccc2C(=O)O)cc1`: the Potency was 32.6 µM (active).

As for `O=C(Nc1cccc(-c2nc3ccccc3s2)c1)C1=COCCO1`, the Potency was 25.9 µM (active).

Turning to `CC(C)c1ccc(C(=O)Nc2ccc(-c3nc4ccccc4s3)c(Cl)c2)cc1`, the Potency result was “inactive”.

On to `CC(C)Oc1ccc(C(=O)Nc2ccc(-c3nc4ccccc4s3)cc2)cc1`, for which the Potency result was “inactive”.

Turning to `COc1c(C)cccc1C(=O)Nc1ccc(-c2nc3ccccc3s2)c(Cl)c1`, the Potency entry is “inactive”.

Consider `COc1ccc(-c2cccc(C(=O)Nc3cccc(C(=O)O)c3)c2)cc1`, for which the Potency was 5.8 µM (active).

Take `O=C(Cc1ccccc1)Nc1ccc(C(=O)Nc2ccccc2C(=O)O)cc1`: the Potency is 20.6 µM (active).

As to `CC(C)CC(=O)Nc1cccc(C(=O)Nc2ccccc2C(=O)O)c1`, the Potency was 18.3 µM (active).

`COc1ccc(C(=O)Nc2ccccc2C(=O)Nc2ccc(C(=O)O)cc2)cc1`: the Potency was 18.3 µM (active).

With `O=C(Nc1ccc(-c2nc3ccccc3s2)cc1)C1=COCCO1`, the Potency was 0.0183 µM (active).

As for `O=C(Nc1ccccc1C(=O)O)c1cccc(S(=O)(=O)N2CCCC2)c1`, the Potency was 16.3 µM (active).

Regarding `Cc1c(NC(=O)c2cc(-n3cnnc3)ccc2Cl)cccc1-c1nc2ccccc2s1`, the Potency was 2.91 µM (active).

Regarding `CCOC(=O)N1CCN(CC(=O)Nc2nc3ccc(OC)cc3s2)CC1`, the Potency result was “inactive”.

As for `COc1ccc2nc(NC(=O)c3ccc(S(=O)(=O)N4CCCC(C)C4)cc3)sc2c1` (stereo not given), the Potency result was “inactive”.

Regarding `CCOc1ccc2nc(NC(=O)c3ccccc3)sc2c1`, the Potency is 0.0919 µM (active).

With `O=C(O)c1cccc(NC(=O)c2ccc(COc3ccc(Cl)cc3)cc2)c1`, the Potency was 3.66 µM (active).

Consider `O=S(=O)(c1ccc(-c2nc3ccccc3s2)cc1)N1CCCC1`, for which the Potency was 0.919 µM (active).
